# In the library only some 6.8% were active in any assay of this set; here they are far more common.
# MCF10A rerep – DNA re-replication induction in MCF 10a cells; MCF 10A DNA re-replication, Hoechst nuclear intensity, 48 h; Potency, µM (highest dose often 46.1 µM), for the others: at the highest dose activity, positive = re-replication, most hits filed as activators; hit rate 2.9% among 350,000; note: % of control where 0% means no effect; nearly all actives have a fitted effect of over 50% in size
# KB-3-1 tox – kills parental KB-3-1 adenocarcinoma cells | KB-3-1 viability, CellTiter-Glo ATP luminescence, 72 h | Potency, µM (highest dose often 46.1 µM), usual class: cytotoxic | hit rate 1.4% among 400,000; note: % is set by controls: 0 for no effect and ±100 for the full control effect; nearly all actives have a fitted effect of over 60% in size
#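 Parental KB-3-1 adenocarcinoma cells in phenol-red-free DMEM with 10% FBS were pin-treated with compounds at several concentrations, incubated 72 h at 37 °C, and viability read by CellTiter-Glo luminescence; concentration-effect curves were fitted after normalization.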
# KB-V1 cytotox – kills drug-selected multidrug resistant KB-V1 cells. KB-V1 MDR cells viability, CellTiter-Glo, 72 h. Potency, µM (series often up to 46.1 µM), actives largely listed as cytotoxic. hit rate 3.4% among 400,000; note: % is set by controls: 0 for no effect and ±100 for the full control effect; nearly all actives have a fitted effect of over 60% in size
#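 Following 72 h at 37 degrees C with compound, KB-V1 cell viability was read by CellTiter-Glo luminescence, medium being phenol-red-free DMEM plus 10% FBS; concentration-response parameters came from normalized, curve-fitted qHTS data.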
# PINK1 expr mod – changes PINK1 expression; Potency, µM (titrated, usually from 76.6 µM), for inactives: at the highest dose activation (PINK1 increase), usual class: activators; hit rate 0.2% among 410,000; PINK1 immunofluorescence, high-content cytometry, 24 h; active = well fitted activation curve with a large enough effect; inconclusive = small, poorly fitted or top-dose-only effect; cell line not stated here; note: % of control where 0% means no effect; nearly all actives have a fitted effect of over 65% in size
#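 Compound titrations (5 concentrations, 24 h) on a stable cell line; DMSO and CCCP controls. Endpoint: fixed-cell PINK1 immunofluorescence with mitochondrial, cell and nuclear markers, scanned by microplate cytometer.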
# PTAP TSG101 blk – blocks PTAP/TSG101 interaction to inhibit HIV-1 budding. Q99816. Fluorescence polarization, FITC-PTAP peptide / Tsg101 binding. Potency, µM (series often up to 115 µM), without a hit: top-dose activity change, negative = inhibition, usual class: inhibitors. 340,000 tested, under 10 active; active = well fitted inhibition curve with a large enough effect in the main read-out, with a control signal flat, not every such curve was filed as active; inconclusive = small, poorly fitted or top-dose-only effect, or effect the other way, or a change in a side signal; inactive = no such curve, though single readings can be large or run the other way; note: % of control where 0% means no effect
# Target sequence (Q99816 whole entry, looked up): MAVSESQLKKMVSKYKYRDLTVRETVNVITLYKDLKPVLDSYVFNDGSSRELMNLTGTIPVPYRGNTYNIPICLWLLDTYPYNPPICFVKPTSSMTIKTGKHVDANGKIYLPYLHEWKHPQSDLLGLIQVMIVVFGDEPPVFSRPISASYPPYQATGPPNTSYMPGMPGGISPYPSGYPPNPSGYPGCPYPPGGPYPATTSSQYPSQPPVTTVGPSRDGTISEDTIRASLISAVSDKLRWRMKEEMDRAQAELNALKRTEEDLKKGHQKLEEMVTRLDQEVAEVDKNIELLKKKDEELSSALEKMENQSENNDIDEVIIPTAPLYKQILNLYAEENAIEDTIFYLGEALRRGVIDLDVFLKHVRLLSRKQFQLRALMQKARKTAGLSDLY
#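 FP read-out: FITC-PTAP peptide, 50 nM final, binding Tsg101 binding domain, 10 uM final; 20 min, r.t.; 10 mM HEPES pH 7.5, 0.15 M NaCl, 0.01% Tween 20, 3 mM EDTA, 0.1 mM TCEP.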
# SW480 rerep – DNA re-replication induction in SW480 cells; SW480 DNA re-replication, Hoechst DNA content imaging, 48 h; Potency, µM (series often up to 46.1 µM), without a hit: top-dose re-replication activation, most hits filed as activators; hit rate 1.8% among 340,000; AID 624297; note: % of control where 0% means no effect; nearly all actives have a fitted effect of over 55% in size
#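 SW480 cells exposed to compounds for 48 hr at 37 C, 5% CO2, then Hoechst-stained 40 min. Nuclear DNA content imaged by fluorescence scanning (405 nm excitation, 500-530 nm emission); re-replication scored as increased high-intensity nuclei.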
# An asterisk follows results filed as active; i = inactive; ? = inconclusive; / = no result given; [ ] = dose if it differs, or a comment. Unless noted, calls come from the whole dose curve; as a rule, active = well fitted curve in the direction sought with a large enough effect; inconclusive = small, poorly fitted or top-dose-only effect, or another doubt; inactive = no such curve, though single readings can be large; an effect the other way counts as inactive or inconclusive. Potency is the fitted concentration of half-maximal effect.
SMILES,MCF10A rerep,KB-3-1 tox,KB-V1 cytotox,PINK1 expr mod,PTAP TSG101 blk,SW480 rerep
CC(=O)Nc1cccc(-c2ccnc3c2CC(C)(C(=O)Nc2ccc4c(c2)OCO4)O3)c1 (stereo not given),/,2.3µM*,8.2µM*,6%,/,/
CCOC(=O)c1c(C)[nH]c(C(=O)CSc2nnc(-c3cccs3)n2Cc2ccccc2)c1C,?,i,2.3µM*,2%,0%,?
CCOc1ccc(C(=O)NCCS(=O)(=O)N2CCN(c3ccccc3F)CC2)cc1OCC,/,/,/,1%,/,/
O=C(NCCCO)/C(=C/c1ccc(-c2cccc([N+](=O)[O-])c2)o1)NC(=O)c1ccccc1,1%,i,i,0%,-3%,-8%
CCOc1ccc(N(CCC#N)S(=O)(=O)c2ccc(OC)cc2)cc1,?,?,21µM*,-2%[38.3 µM],-2%,?
Cc1cc(Cl)c(S(=O)(=O)N2CCN(c3ccc(F)cc3)CC2)cc1OCC(=O)NC1CCCCC1,26%,0.73µM*,?,-7%[38.3 µM],-5%,0%
CC1(c2ccccc2)CC(C)(C)N(C(=O)CSc2nnc(N)s2)c2ccccc21 (stereo not given),?,i,16µM*,-3%,-2%,?
COc1ccc2c(C#CCCO)c(-c3ccc(S(C)(=O)=O)cc3)sc2c1,21µM*,i,i,5%,-7%,?
COc1ccc(-c2noc(CN(C(=O)C(C)(C)C)C(C)C)n2)cc1,22%,i,21µM*,1%,3%,-3%
O=C(Nn1c(C2CCCCC2)nc2ccccc2c1=O)c1ccc(Cl)c([N+](=O)[O-])c1,7.3µM*,i,i,-1%,-2%,4%
O=C1NC(c2ccc(Cl)cc2)Nc2ccccc21 (stereo not given),-41%,i,i,-1%,-1%,-9%
COC(=O)CSc1c(-c2ccccc2)c2cc(Cl)ccc2[nH]c1=O,6%,i,i,6%,-5%,2%
COc1ccccc1C(=O)N1CCN(c2nc3cc(C)cc(C)c3cc2C#N)CC1,/,i,?,0%,/,/
Cc1cc(C)c(S(=O)(=O)NCCc2sc3nc(-c4ccc(F)cc4)nn3c2C)c(C)c1,/,/,/,-1%,/,/
O=C(Nc1nc2ccccc2s1)c1ccc([N+](=O)[O-])o1,21µM*,?,?,0%,-4%,16µM*
O=C(Nc1ccc2ccccc2c1)Nc1nnc(-c2ccccn2)s1,/,?,i,/,/,/
CCCN(C(=O)c1cc2c(=O)oc3ccccc3c2s1)c1ccccc1C,/,?,i,1%,/,/
COc1ccc(CC(=O)NCc2ccc3c(c2)CCN3C(C)=O)cc1,/,/,/,-1%,/,/
CCOC(=O)C1(C)NC(c2ccc(N(C)C)cc2)C2C(=O)N(c3ccc(OC)cc3)C(=O)C21 (stereo not given),-1%,i,i,1%,0%,-2%
CC(C)c1ccc(O)c(NC(=S)NC(=O)c2cccnc2)c1,?,i,?,9%,-2%,1%
O=C1/C(=C\c2ccco2)SC(=S)N1c1ccc(O)cc1,-4%,i,i,5%,-2%,21µM*
S=C(Nc1ccccc1Cl)N1CCCC(c2ccccc2)=N1,13µM*,i,?,0%,1%,?
COC(=O)CN1C(=O)CSc2ccc(S(=O)(=O)Nc3cccc(C)c3)cc21,/,/,/,3%,/,/
COc1cc(/C=C(/C#N)c2ccccc2)ccc1Oc1ccc([N+](=O)[O-])cn1,19%,i,18µM*,-8%[38.3 µM],3%,4%
CCc1nc(SCC(=O)c2ccc(Cl)s2)c2oc3ccccc3c2n1,?,i,?,3%[38.3 µM],1%,4%
SMILES,MCF10A rerep,KB-3-1 tox,KB-V1 cytotox,PINK1 expr mod,PTAP TSG101 blk,SW480 rerep
CCCc1ccc(OCc2ccc(C(=O)N3CCN(c4ccccn4)CC3)o2)c(OC)c1,9.2µM*,i,3.7µM*,-4%[38.3 µM],/,12%
Cc1ccc(C)c(CN2C(=O)c3ccccc3S(=O)(=O)c3ccc(C(=O)N(C)C4CCCCC4)cc32)c1,/,/,/,2%,/,/
S=c1[nH]nc(C2CCCCC2)n1/N=C/c1ccncc1,?,i,i,-1%,-1%,1%
Cc1ccc2cc(C#N)c(N3CCCC3)nc2c1C,?,i,i,2%,-4%,11µM*
Cc1cc(C)cc(N2C(=O)CSC23C(=O)N(Cc2c(F)cccc2Cl)c2ccccc23)c1 (stereo not given),/,?,?,-4%,/,/
COc1ccc(C(C(=O)NC2CCCCC2)N(Cc2cccs2)C(=O)Cc2c[nH]c3ccccc23)cc1OC (stereo not given),15%,?,8.2µM*,11%[38.3 µM],-1%,28%
COc1ccc(C(=O)CC(c2ccccc2)C2C(=O)CCCC2=O)cc1 (stereo not given),0%,i,i,3%[38.3 µM],1%,0%
O=C(/C=C/c1ccc2c(c1)OCO2)NCCSCc1c(Cl)cccc1Cl,9.2µM*,i,?,0%,0%,-7%
Cc1ccc(C)c(NC(=O)Cn2ncc3c(C)n(Cc4ccc(F)cc4)c(C)c3c2=O)c1,/,i,i,2%,/,/
COc1cccc(N2CCN(C(=O)c3cc4c(=O)n(Cc5cccs5)ccc4nc3C)CC2)c1,/,i,i,1%,/,/
C(=C\c1ccc2ccccc2n1)/c1ccccc1,12%,?,i,6%,-1%,?
CC(=O)Nc1ccc(NC(=O)c2nc(S(=O)(=O)Cc3ccc(F)cc3)ncc2Cl)cc1,/,/,/,5%,/,/
COc1ccc(C2CC(c3cccs3)=NN2C(=O)c2ccccc2)cc1OC (stereo not given),1%,i,i,0%,-1%,2%
COc1ccc(C(=O)NCC(C)(C)SCc2c(C)cc(C)cc2C)cc1,-15%,i,18µM*,/,-4%,-7%
O=C(NCCN1CCOCC1)c1ccc2ccccc2n1,1%,i,i,6%[38.3 µM],-5%,-10%
COc1ccc(NC(=O)CSc2cc(C)nc3c(-c4ccccc4)cnn23)cc1,9.2µM*,i,i,14%,2%,?
N#C/C(=C/c1ccc(N2CCOCC2)o1)c1ccc(Br)cc1,5.8µM*,?,18µM*,?,?,5.8µM*
COc1ccc(NS(=O)(=O)c2ccc(Br)s2)cc1OC,6%,i,21µM*,-2%[38.3 µM],-7%,2%
COc1ccc(CC(N)c2csc(NC(=O)C(c3ccccc3)c3ccccc3)n2)cc1 (stereo not given),/,?,21µM*,-1%,/,/

# Compound activity as filed in PubChem BioAssay.
